Test results: PubChem BioAssay AID588726 (The Scripps Research Institute Molecular Screening Center, 2011)
The campaign covered roughly 360,000 compounds. About 8,200 (2.3%) were called active. This is one part of a sample in which actives are shown more often than they occur. Unmarked numbers belong to inactive results. No stated cut-off is given here; in the data, active means inhibition above about 27%; inactive means the rest.

What follows are compounds tested against Fructose-bisphosphate aldolase (Mycobacterium tuberculosis (strain ATCC 25618 / H37Rv)) (UniProt P9WQA3) (assay: Mtb FBA enzyme inhibitors, primary screen, biochemical, fluorescence, strain H37Rv (AID 588726;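 further: 0% = vehicle and 100% = reference inhibitor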)). Settings: purified M. tuberculosis FBA, fluorescence read-out, at 1 µM, stronger effect = higher value.
Sequence of Fructose-bisphosphate aldolase (Mycobacterium tuberculosis (strain ATCC 25618 / H37Rv)) (P9WQA3 whole entry, looked up): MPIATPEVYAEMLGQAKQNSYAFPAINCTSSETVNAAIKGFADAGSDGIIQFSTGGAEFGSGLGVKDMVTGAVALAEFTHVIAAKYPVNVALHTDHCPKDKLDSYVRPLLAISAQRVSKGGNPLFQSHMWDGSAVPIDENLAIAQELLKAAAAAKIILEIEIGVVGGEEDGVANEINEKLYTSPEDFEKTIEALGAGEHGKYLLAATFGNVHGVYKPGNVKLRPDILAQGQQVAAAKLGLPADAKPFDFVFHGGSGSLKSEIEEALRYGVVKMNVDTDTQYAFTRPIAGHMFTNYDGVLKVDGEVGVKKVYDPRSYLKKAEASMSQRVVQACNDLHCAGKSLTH
For CCN(CC(=O)Nc1c(F)cccc1F)C(=O)c1ccc(-c2ccccc2)cc1, the inhibition was 1%.
CCC(C)N(C(=O)COC(=O)c1nc(Cl)ccc1Cl)C1CCS(=O)(=O)C1 (stereo not drawn) gave an inhibition of 0.03%.
CCOC(=O)COc1nc(C)cc(C(F)(F)F)c1C#N was tested, and the inhibition was 75.7% (active).
With CC1CCN(CC(=O)Nc2nccs2)CC1 the inhibition was -1.23%.
For O=C(CCC1CCN(C(=O)c2cccc(Cl)c2F)CC1)Nc1ccccc1, the inhibition was -0.26%.
In the case of COc1cccc2oc(CCc3ccccc3)cc(=O)c12, the inhibition is reported as 33.4% (active).
Work on O=C(COC(=O)/C=C/c1ccc(Cl)cc1)NC1CCS(=O)(=O)C1 (stereo not drawn) yielded an inhibition of -2.05%.
In the case of COc1ccc(N)c(C)c1, the inhibition is reported as 1.98%.
Work on N#Cc1c(N)nc2c(c1N)CC(C(F)(F)F)O2 (stereo not drawn) yielded an inhibition of 0.26%.
With CC1(C)Oc2ccc3ccc(=O)oc3c2/C(=C/NCCO)C1=O the inhibition was 2.48%.
COc1ccc(CCNC(=O)COc2cc(C)cc3oc(=O)c(C)c(C)c23)cc1OC showed an inhibition of 2.14%.
O=C(CCC(=O)N/N=C/c1ccc(Br)o1)N/N=C/c1ccc(Br)o1 was tested, and the inhibition was 31.8% (active).
CCOc1ccc(C(=O)CCC(=O)NC2=NCCS2)cc1 gave an inhibition of -2.69%.
CCOC(=O)/C=C/C(=O)OCC(=O)NC(c1ccccc1)c1ccccc1 gave an inhibition of 1.96%.
For Cc1noc(C)c1C(=O)OCC(=O)N1CCN(S(=O)(=O)c2ccc3ccccc3c2)CC1, the inhibition was 3.46%.
O=C(O)CSc1ccc(S(=O)(=O)N2CCCC2)cn1 gave an inhibition of -0.83%.
For Cc1c(NC(=O)c2cc(-c3ccc(Cl)s3)nc3ccccc23)c(=O)n(-c2ccccc2)n1C, the inhibition was 13%.
Work on O=C(Cn1cnc([N+](=O)[O-])n1)NCCc1ccccc1 yielded an inhibition of 0.01%.
With CCOC(=O)NN1C(=O)c2ccccc2NC1c1cccc(O)c1 (stereo not drawn) the inhibition was 31.7% (active).
For CN(C(=O)c1cccc(NC(=O)Cc2ccc(NC(=O)C3CCCN(C(=O)C4CC4)C3)cc2)c1)C1CC1 (stereo not drawn), the inhibition was 0.61%.
In the case of CCCNC(=O)NC(=O)COC(=O)CC(NC(N)=O)c1ccc(Cl)cc1 (stereo not drawn), the inhibition is reported as -6.17%.
Work on COc1ccc(/C=N/n2c(C)cc(C)cc2=O)cc1 yielded an inhibition of 3.54%.
With COc1cc(/C=C/c2ccc(/C=C/c3cc(OC)c(OC)c(OC)c3)cc2)cc(OC)c1OC the inhibition was 50.4% (active).
In the case of CN(CCOc1ccccc1)C(=O)c1cc(-c2ccco2)nc2ccccc12, the inhibition is reported as 29.6% (active).
CCOC(=O)N1CCN(C(=O)COc2ccc3oc4c(c3c2)CCCC4)CC1 gave an inhibition of 0.5%.
In the case of CCCCn1c(N)c(N(CC(C)C)C(=O)c2cnc(C)cn2)c(=O)[nH]c1=O, the inhibition is reported as 0.47%.
COCCn1c(SCC(=O)N2CCCCCC2)nc2c(c1=O)SCC2 gave an inhibition of -1.33%.
Cc1ccc(C(=O)OC(C)CN2CCOCC2)cc1 (stereo not drawn) gave an inhibition of -3.53%.
For COc1ccc2oc(=O)c(C(=O)N3CCCC3)cc2c1, the inhibition was 27.7% (active).
For Cc1cc(=O)oc2c(C)c(OCC(=O)NCCc3ccc(S(N)(=O)=O)cc3)ccc12, the inhibition was 12.6%.
O=C(CC1SC(N2CCCC2)=NC1=O)Nc1ccc(C(=O)NCCc2ccc(F)cc2)cc1 (stereo not drawn) showed an inhibition of -0.1%.
With N#Cc1cnn2cc(CCN3CCOCC3)c(-c3ccc(F)cc3)nc12 the inhibition was 15.8%.
COc1ccc(-c2ccc(CCC(=O)O)n2NC(=O)c2ccc(C(C)(C)C)cc2)cc1 showed an inhibition of 3.01%.
Work on NC(=O)CSc1nnc(-c2cccc(S(=O)(=O)N3CCOCC3)c2)o1 yielded an inhibition of -1.59%.
With Cc1cc(=O)oc2cc(NC(=O)C3CC(=O)N(Cc4ccccc4)C3)ccc12 (stereo not drawn) the inhibition was 68.5% (active).
COc1ccc(-c2ccc(CCC(=O)O)n2-c2ccc(O)cc2)cc1 was tested, and the inhibition was -1.15%.
With CCOCCc1c(O)nc(SCC(=O)NCc2ccco2)[nH]c1=O the inhibition was 2.42%.
Cc1ccc2nc(-c3ccccc3)c(CC3CCCCC3)n2c1 showed an inhibition of 3.26%.
CCCN1C2=C(C(=O)CCC2)C(c2ccc(O)c(Br)c2)C2=C1CCCC2=O gave an inhibition of -1.2%.
For O=C(Nc1ccccc1C(=O)N1CCOCC1)C1CCC(=O)N1C1CCCC1 (stereo not drawn), the inhibition was 0.4%.
O=C(CN1CCN(S(=O)(=O)/C=C/c2ccccc2)CC1)NC(=O)NCc1ccco1 was tested, and the inhibition was -1.09%.
In the case of COCCNc1cc(-c2ccccc2)nc2cc(-c3cccc(F)c3)nn12, the inhibition is reported as 50.2% (active).
In the case of C/C(=C\c1ccco1)CN1CCC(N2CCC(C(=O)N3CCOCC3)CC2)CC1, the inhibition is reported as -2.26%.
Compound Cc1nc2nc(COc3ccccc3)[nH]n2c(=O)c1C has an inhibition of 0.07%.
In the case of Cn1c(=O)c2c(nc(N3CCOCC3)n2CCNC2=NCCC2)n(C)c1=O, the inhibition is reported as 0.36%.
In the case of CCOC(=O)CNc1nc2ccccc2n2c(C)nnc12, the inhibition is reported as -1.1%.
In the case of CCOc1c2ccc(C(=O)NC3CCCc4ccccc43)cc2nn1CC (stereo not drawn), the inhibition is reported as 42.8% (active).
Cc1ccc(S(=O)(=O)N2CCN(C(=O)c3ccccc3-c3nc4ccccc4s3)CC2)c(C)c1 was tested, and the inhibition was 1.65%.
For COC(=O)Cc1nc2c(N)nc(N)nc2[nH]c1=O, the inhibition was 159% (active).
With COC(=O)[C@@H]1C[C@@]2(O)[C@@H](O)[C@@H](O)[C@@H](O)C[C@H]2N1Cc1ccc(C)s1 the inhibition was -1.21%.
For Cc1c(Cc2ccccc2)c(=O)oc2cc(OCC(N)=O)ccc12, the inhibition was 65.5% (active).
CC(=O)NCCC(=O)Nc1nc(C)c(Cc2ccc3c(c2)OCO3)s1 was tested, and the inhibition was -0.89%.
Compound Fc1cnc(N2CCOCC2)nc1NCc1ccccc1 has an inhibition of 15.4%.
Cc1cc(C(=O)OCC(=O)c2c(N)n(C)c(=O)n(C)c2=O)c(C)o1 was tested, and the inhibition was 0.07%.
Work on CC(=O)Nc1ccc(Nc2ncnc3c2nnn3Cc2ccccc2Cl)cc1 yielded an inhibition of 2.68%.
Compound O=C(CSc1nc2ccccc2c(=O)n1Cc1ccc(F)cc1)NCC1CCCO1 (stereo not drawn) has an inhibition of 2.15%.
CCCCN1CC(COc2ccccc2)Oc2cccc(F)c2S1(=O)=O (stereo not drawn) gave an inhibition of -2.92%.
In the case of CCN(CC)c1ccc2cc(C(=O)O)c(=O)oc2c1, the inhibition is reported as 36.2% (active).
Compound Cc1[nH]n(-c2ccccc2)c(=O)c1CCOC(=O)c1ccc(C(F)(F)F)cc1 has an inhibition of -0.48%.
Work on Cc1ccc2c(Cl)c(C(=O)NCCCn3ccnc3)sc2c1 yielded an inhibition of -2.28%.
Work on Cc1ccc(S(=O)(=O)Nc2ccc(F)c(S(=O)(=O)N3CCOCC3)c2)cc1 yielded an inhibition of -0.06%.
For Cc1cc(Cl)c2oc(C(=O)N(C)C(C)c3ccccn3)c(C)c2c1 (stereo not drawn), the inhibition was 5.49%.
O=C(NCCN1CCOCC1)c1cc(Sc2cccc(Cl)c2)nc2ccccc12 was tested, and the inhibition was -0.13%.
COc1ccc(C2CC(c3cccs3)Nc3nnnn32)cc1 (stereo not drawn) showed an inhibition of 2.13%.
CCCc1nc2oc3c(OCC)ncnc3c2c2c1COC(C)(C)C2 was tested, and the inhibition was -1.08%.
With CCOC(=O)C1=C(N)N(c2ccc(C)cc2)C2=C(C(=O)CCC2)C1c1cccs1 (stereo not drawn) the inhibition was -1.49%.
CC1(C)C(=O)CCC2(C)C1=CCC1C2C(=O)CC2(C)C1CCC2(O)C(=O)CO (stereo not drawn) was tested, and the inhibition was 1.52%.
With COc1ccc(NC(=O)CSc2nnc(C3CC3)n2C)cc1S(=O)(=O)N1CCCCC1 the inhibition was -1.4%.
Work on CCOC(=O)c1cc(C)nc(S(C)(=O)=O)c1C#N yielded an inhibition of 3.95%.
In the case of CCOC(=O)c1cc(C(C)C)sc1NC(=O)COC(=O)c1nccnc1N, the inhibition is reported as 55.2% (active).
In the case of O=C1C2N=NN(CC(=O)N3N=C(c4cccc5ccccc45)CC3c3ccccc3)C2C(=O)N1c1ccccc1 (stereo not drawn), the inhibition is reported as 11.2%.
Cn1ncc2c(N3CCCCC3)nc(NCCCO)nc21 was tested, and the inhibition was -2.65%.
Compound COc1cc(-c2nnc(NC(=O)CS(=O)(=O)c3ccc(Cl)cc3)o2)cc(OC)c1OC has an inhibition of -1.58%.
Work on COc1ccc(/C=C/C(=O)OCC(=O)Nc2cccc(Oc3ccccc3)c2)c(OC)c1 yielded an inhibition of -1.32%.
COC(=O)c1ccc([C@@H](O)[C@H](C)C(=O)CC(=O)OC(C)(C)C)cc1 showed an inhibition of 0.55%.
CC(=O)Oc1ccc(C(C)=O)c2c1OCCO2 gave an inhibition of 5.05%.
Work on CC(C)(C)NS(=O)(=O)c1ccc(NC(=O)C2CCCO2)cc1 (stereo not drawn) yielded an inhibition of 0.12%.
O=C(CCc1ccccc1)Nc1nn[nH]n1 was tested, and the inhibition was 2.03%.
COc1ccc(NC(=O)N2CCC3(CC2)OCCO3)c(OC)c1 gave an inhibition of -0.76%.
Compound CC(C)C(=O)N1CCN(c2nc(-c3ccccc3)c3c(c2C#N)CC(C)(C)OC3)CC1 has an inhibition of 18.4%.
Compound COc1ccc2[nH]c3c(C)c4cc[n+](C)cc4c(C)c3c2c1 has an inhibition of -3.24%.
In the case of O=C(/C=C/[C@H]1O[C@@H](n2ccc(=O)[nH]c2=O)[C@H](O)[C@@H]1O)NCc1ccccn1, the inhibition is reported as -1.68%.
CCCS(=O)(=O)Nc1c(C(=O)O)[nH]c2ccccc12 was tested, and the inhibition was 38.6% (active).
Work on COc1ccc2c(c1)c(=Cc1ccc(N(C)C)cc1)c1cc(-c3ccccc3)[n+](C)n12 yielded an inhibition of -16.1%.
In the case of CCOc1cc(/C=N/NC(=O)c2ccc(CSc3nncn3C)cc2)ccc1OCC(=O)N1CCOCC1, the inhibition is reported as -1.98%.
CC(C)CN(C(=O)CSc1ncnc2sccc12)C1CCS(=O)(=O)C1 (stereo not drawn) showed an inhibition of 2.25%.
For O=C1c2ccccc2NC(c2ccccc2O)N1NS(=O)(=O)c1ccccc1 (stereo not drawn), the inhibition was 7.05%.
O=S(=O)(c1ccc(F)cc1)N1CCN(C(=S)NC2CCCC2)CC1 gave an inhibition of 0.47%.
Cc1cc(Cl)ccc1N1C(=O)CC(SCCC(=O)O)C1=O (stereo not drawn) showed an inhibition of 5.32%.
CCCc1cc(=O)n2[nH]c(C)c(-c3ccc(Cl)cc3)c2n1 was tested, and the inhibition was 27.5% (active).
For CC1(C)OC(=O)C(=CNC(CO)C(=O)O)C(=O)O1 (stereo not drawn), the inhibition was -1.2%.
Work on COC(=O)c1ccccc1NC(=O)CSc1ccccn1 yielded an inhibition of 1.02%.
COc1ccc(Cc2cc(-c3ccc(F)cc3)n[nH]c2=O)cc1 was tested, and the inhibition was -0.22%.
